Only some compounds are listed: those with a hit (about 4.2% of all), similar ones and a draw of the others.
GDH-TPI counter: counter-screen for M. tuberculosis FBA inhibitors: GDH-TPI coupled enzymes. actives 1.2% (n = 360,000). AID 588335. GDH-TPI coupled enzyme counterscreen, NADH absorbance. inhibition, % at 4.8 µM;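 also: 0% = DMSO wells and 100% = wells lacking the enzyme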
RecA intein inh: blocks M. tuberculosis RecA intein splicing. P9WHJ3. cell-free RecA intein splicing, fluorescence. inhibition, % (test concentration not listed). actives 0.75% (n = 290,000). AID 2221; in the data active = inhibition above about 30%; inconclusive = no clear call, values can overlap the other calls;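 also: 0% = vehicle wells and 100% = reference inhibitor control wells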
Target sequence (P9WHJ3 whole entry, looked up): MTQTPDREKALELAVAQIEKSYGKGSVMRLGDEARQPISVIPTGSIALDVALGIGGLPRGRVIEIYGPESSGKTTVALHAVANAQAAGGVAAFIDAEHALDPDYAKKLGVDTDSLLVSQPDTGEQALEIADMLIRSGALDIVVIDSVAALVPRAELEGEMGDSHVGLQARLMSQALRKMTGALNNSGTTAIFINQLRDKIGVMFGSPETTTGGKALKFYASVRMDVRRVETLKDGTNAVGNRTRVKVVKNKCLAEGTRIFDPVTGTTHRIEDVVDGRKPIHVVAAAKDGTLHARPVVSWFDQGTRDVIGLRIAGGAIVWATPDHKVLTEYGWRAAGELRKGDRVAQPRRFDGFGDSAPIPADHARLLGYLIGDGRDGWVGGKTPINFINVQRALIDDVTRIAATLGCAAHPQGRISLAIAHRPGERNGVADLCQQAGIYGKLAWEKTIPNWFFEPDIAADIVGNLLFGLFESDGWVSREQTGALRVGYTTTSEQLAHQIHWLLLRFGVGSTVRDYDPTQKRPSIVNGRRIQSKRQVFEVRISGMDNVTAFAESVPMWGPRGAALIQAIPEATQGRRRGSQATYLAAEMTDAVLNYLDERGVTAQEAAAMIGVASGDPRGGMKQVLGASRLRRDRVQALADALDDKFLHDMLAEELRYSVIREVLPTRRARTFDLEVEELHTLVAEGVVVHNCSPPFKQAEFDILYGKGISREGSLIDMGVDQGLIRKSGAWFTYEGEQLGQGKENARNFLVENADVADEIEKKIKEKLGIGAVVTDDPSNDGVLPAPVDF
CCHFV vOTU inh: blocks the CCHF virus ovarian tumor domain protease. CCHFV vOTU protease, Pep-AMC fluorescence. inhibition, % at 11.5 µM. actives 0.55% (n = 370,000). AID 651958; also: 0% = vehicle wells with enzyme and 100% = no enzyme wells
Mtb FBA inh: inhibitors of M. tuberculosis fructose-bisphosphate aldolase | P9WQA3 | purified M. tuberculosis FBA, fluorescence read-out | inhibition, % at 1 µM | actives 2.3% (n = 360,000) | AID 588726; in the data active = inhibition above about 27%;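 also: 0% = vehicle and 100% = reference inhibitor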
Mtb bLac sens: beta-lactam sensitization of Mtb H37Rv; M. tuberculosis H37Rv growth with meropenem, percent inhibition; AID 434955; inhibition, % at 25 µM; actives 0.27% (n = 330,000); call rule not given here;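 also: growth measured after seven days incubation then overnight dye step; 0% = bacteria only wells and 100% = bacteria with antibiotic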
* = called active by the depositor. Rule as the data show it, unless noted: active = inhibition above about 30%; inactive = the rest.

For CCOC(=O)[C@@]12CCCC=C1N(CCc1ccc(Cl)cc1)C(=O)[C@H]2CC(=O)N1CCSCC1 the results were CCHFV vOTU inh 8.
For N#Cc1ncc(N=Cc2ccc(N(CCCl)CCCl)cc2)s1 the results were GDH-TPI counter 52*, CCHFV vOTU inh 6 and Mtb FBA inh -1.
For COc1ccccc1/C=C/C=N/NC(=O)CN1CCN(S(=O)(=O)c2ccc(C)cc2)CC1 the results were GDH-TPI counter 33*, RecA intein inh 1, CCHFV vOTU inh 10, Mtb FBA inh -5 and Mtb bLac sens 0.
Screening Cn1ncc(N=Cc2ccccc2[N+](=O)[O-])c1C(N)=O returned GDH-TPI counter 19, RecA intein inh 3, CCHFV vOTU inh 0, Mtb FBA inh -1 and Mtb bLac sens -3.
Screening O=C(c1ccc(=O)oc1)N1CCN(C(c2ccccc2)c2ccccc2)CC1 returned GDH-TPI counter 39*, RecA intein inh 1, CCHFV vOTU inh 5, Mtb FBA inh 9 and Mtb bLac sens -10.
`Cc1ccccc1CN1CCCCC(NC(=O)c2c(F)cccc2F)C1=O` (configuration not stated) gave CCHFV vOTU inh 6.
`O=C(N/N=C\c1ccccc1OCc1ccccc1)c1ccco1` gave GDH-TPI counter 20, RecA intein inh 1, CCHFV vOTU inh 13, Mtb FBA inh -2 and Mtb bLac sens 2.
Screening CCCCn1nc2cc(C(=O)NCCCCc3ccccc3)ccc2c1OCC returned GDH-TPI counter -2, RecA intein inh 3, CCHFV vOTU inh 10, Mtb FBA inh 24 and Mtb bLac sens 63.
`COc1ccc2c(c1)c1ncn(Cc3ccco3)c(=O)c1n2C` gave GDH-TPI counter 2, RecA intein inh -6, CCHFV vOTU inh -100, Mtb FBA inh 129* and Mtb bLac sens 15.
`CN(C)CCCNc1nc(N)c([N+](=O)[O-])c(NCCO)n1` gave GDH-TPI counter 38*, RecA intein inh 0, CCHFV vOTU inh 1, Mtb FBA inh -3 and Mtb bLac sens -3.
`O=C(C1=C(O)C(=O)N(CCN2CCOCC2)C1c1cccc([N+](=O)[O-])c1)c1cc2ccccc2o1` (configuration not stated) gave GDH-TPI counter 19, CCHFV vOTU inh 5 and Mtb FBA inh 5.
For COc1cc(CNC2CCCC2)cc(Br)c1OCC(=O)Nc1ccccc1C the results were GDH-TPI counter -1, RecA intein inh 2, CCHFV vOTU inh -10, Mtb FBA inh 4 and Mtb bLac sens -1.
`CCC(NC(=O)CCc1c(C)c2cc3c4c(oc3cc2oc1=O)CCCC4)C(=O)O` (configuration not stated) gave GDH-TPI counter 7, RecA intein inh -4, CCHFV vOTU inh -10, Mtb FBA inh 9 and Mtb bLac sens 2.
`CCN(CC)C(=O)CC[C@@H]1CC[C@]2(CCCN(C(=O)C3CCCCC3)C2)O1` gave CCHFV vOTU inh 4.
For CCOc1ccc(-c2nc(C#N)c(NCC(C)C)o2)cc1 the results were GDH-TPI counter 18, RecA intein inh -2, CCHFV vOTU inh -17, Mtb FBA inh 156* and Mtb bLac sens 99.
Cc1ccc(C(=O)N2CCC(Oc3cccnc3)CC2)cc1 was read as CCHFV vOTU inh 0.
`CCNC(=O)N1CCN(c2ccc(N3CCN(Cc4ccccc4)[C@H](C)C3)c(C)c2)[C@@H](C)C1` gave CCHFV vOTU inh -9.
For Cc1ccc(NC(=O)C2CCCN2S(=O)(=O)c2cccnc2)c(C)c1 (configuration not stated) the results were CCHFV vOTU inh -2.
`Cc1ccc(N2C(=O)c3cccc4c([N+](=O)[O-])ccc(c34)C2=O)c2cccnc12` gave GDH-TPI counter 4, RecA intein inh -4, CCHFV vOTU inh 3, Mtb FBA inh 2 and Mtb bLac sens 0.
For CC1(c2nnnn2-c2ccc3c(c2)OCCO3)CSCC(=O)N1CCc1c[nH]c2ccccc12 (configuration not stated) the results were CCHFV vOTU inh -5.
`CCCCNC(=O)C1CCCN1C(=O)NCc1ccccc1OC` (configuration not stated) gave CCHFV vOTU inh -3.
O=c1c2ccccc2c2ccccc2c(=O)n1CC1CCCO1 (configuration not stated) was read as GDH-TPI counter 7, RecA intein inh 1, CCHFV vOTU inh 6, Mtb FBA inh 0 and Mtb bLac sens 2.
For O=C(NCc1ccc(Cl)cc1)c1ccccc1CCc1ccccc1 the results were GDH-TPI counter 6, RecA intein inh -1, CCHFV vOTU inh -12, Mtb FBA inh 4 and Mtb bLac sens 61.
For Cc1ccnc(N/C=C(/NC(=O)c2ccccc2)C(=O)N/N=C\c2ccc(F)cc2)n1 the results were GDH-TPI counter 54*, RecA intein inh 4, CCHFV vOTU inh 1, Mtb FBA inh 2 and Mtb bLac sens -12.
For c1ccc(-c2ncc(-c3ccn[nH]3)s2)cc1 the results were GDH-TPI counter 15, RecA intein inh 7, CCHFV vOTU inh -84, Mtb FBA inh 139* and Mtb bLac sens -1.
For CNc1nc(-c2ccc3c(c2)CCN3C(=O)c2cccc(F)c2)cs1 the results were GDH-TPI counter 31*, RecA intein inh 0, CCHFV vOTU inh -3, Mtb FBA inh 1 and Mtb bLac sens 91.
CCCc1c(C(=O)N/N=C/c2ccc(C)o2)nnn1-c1nonc1N was read as GDH-TPI counter 42*, CCHFV vOTU inh 24 and Mtb FBA inh 3.
C(=Nc1cccc2c(N=Cc3ccco3)cccc12)c1ccco1 was read as GDH-TPI counter 4, RecA intein inh 6, Mtb FBA inh 62* and Mtb bLac sens -5.
O=C(CCN1C(=O)/C(=C\c2ccccc2F)SC1=S)Nc1ccc(C(=O)O)c(O)c1 was read as GDH-TPI counter 13, RecA intein inh 32*, CCHFV vOTU inh 27, Mtb FBA inh -2 and Mtb bLac sens 32.
CC(=O)c1c(COC(=O)c2ccncc2)nc2ccccc2[n+]1[O-] was read as GDH-TPI counter 13, RecA intein inh 9, CCHFV vOTU inh 15, Mtb FBA inh -1 and Mtb bLac sens -13.
`O=C1Nc2ccc(Br)cc2/C1=C/C(=O)c1ccc2c(c1)OCO2` gave GDH-TPI counter 5, RecA intein inh 49*, CCHFV vOTU inh 15, Mtb FBA inh -2 and Mtb bLac sens 99.
`ClCCN(CCCl)c1ccc(C=NNc2ncccn2)cc1` gave GDH-TPI counter 57*, CCHFV vOTU inh 24 and Mtb FBA inh 1.

Screening data deposited in PubChem BioAssay by several laboratories.
